Experimental data reported in PubChem BioAssay.
Several values for one entry are separate records, joined by “and”; a condition that tells them apart may be missing. Equal entries are not always repeated. Activity calls are given as the source filed them.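 Rule for the calls: active = compounds whose cell count with miR-34 switched on is under 0.7 times the count with it off; inactive = the rest.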

Assay: viability loss with induced miR-34 in A549 – imaging, A549 dox-inducible miR-34, nuclei and caspase counts, primary screen (AID 1347080); note: test concentration not given here
Settings: A549 miR-34 inducible, Hoechst nuclei count, 48 h
[1] = stronger effect = lower value, cell number ratio, induced over uninduced
[2] = measured here: relative caspase fold change +Dox/-Dox
[3] = measured here: total cells with miR-34 induction, stronger effect = lower value
[4] = measured here: total cells without miR-34 induction

Compound	fold change [1]	fold change [2]	cell count [3]	cell count [4]
CCCC1([C@@H](O)C/C=C/[C@H]2[C@H](O)CC(=O)[C@@H]2CCCCCCC(=O)O)CCC1	0.95 (inactive)	1.46	5970	6280
N=C(N)SCCC[C@H](N)C(=O)O	0.98 (inactive)	0.775	5850	5970
CCCCCC(=O)/C=C/[C@@H]1[C@@H](CCCCCCC(=O)O)[C@@H](O)C[C@H]1O	1.03 (inactive)	1.29	5670	5520
O=C(O)CCC/C=C\C[C@@H]1[C@@H](CC[C@@H](O)CCc2ccccc2)[C@H](O)C[C@@H]1O	0.863 (inactive)	1.41	5880	6810
O=C(CCC/C=C\C[C@@H]1[C@@H](/C=C/[C@@H](O)CCc2ccccc2)[C@H](O)C[C@@H]1O)NC(CO)CO	0.978 (inactive)	1.15	5210	5330
OCCC/C=C/c1ccccc1	0.953 (inactive)	1.17	5920	6210
O=C(OCc1ccccc1)[C@H](O)c1ccccc1	1.04 (inactive)	0.545	5580	5350
CCCCC[C@H](O)/C=C/[C@@H]1[C@@H](C/C=C\CCCC(=O)NCCO)[C@@H](O)C[C@H]1O	0.899 (inactive)	1.5	5200	5780
COC1=C2C[C@@H](C)C[C@H](OC)[C@H](O)[C@@H](C)/C=C(\C)[C@H](OC(N)=O)[C@@H](OC)/C=C\C=C(/C)C(=O)NC(=CC1=O)C2=O	0.898 (inactive)	1.11	1320	1470
CCCCC[C@H](O)/C=C/[C@H]1C=CC(=O)[C@H]1C/C=C\CCCC(=O)O	1.06 (inactive)	1.6	6170	5800
CCCCCC#CCC#CCCCCCCCC(=O)O	0.999 (inactive)	0.839	6260	6270
O=C1OC(O)C(c2cc3ccccc3s2)=C1Br (stereo not given)	0.915 (inactive)	0.534	5180	5660
CCCCCC(=O)CC[C@H]1[C@H](O)CC(=O)[C@@H]1C/C=C\CCCC(=O)O	0.975 (inactive)	1.25	6140	6290
CCCCC/C=C\C/C=C\C/C=C\CCCCCCC(=O)OC	1.11 (inactive)	0.903	6440	5790
CCCCC[C@H](O)/C=C/[C@@H]1[C@@H](C/C=C\CCCC(=O)OC(C)C)[C@@H](O)C[C@H]1O	0.994 (inactive)	1.14	5380	5420
Cc1nnsc1C(=O)Nc1ccc(-n2nc(C(F)(F)F)cc2C(F)(F)F)cc1	1.08 (inactive)	1.08	5850	5430
CCCCC[C@H](O)/C=C/[C@H]1[C@H](O)CC(=O)[C@H]1CCCCCCC(=O)O	1.03 (inactive)	0.989	5570	5390
C=C1C[C@@H](O)[C@H](/C=C/[C@@H](O)C(C)(C)CCCC)[C@H]1C/C=C\CCCC(=O)O	0.979 (inactive) and 0.901 (inactive)	1.17 and 1.12	6150 and 5990	6290 and 6650
CC/C=C\C/C=C\C/C=C\C/C=C\CCCCC(=O)O	0.875 (inactive)	0.773	5720	6540
CCCCCCCCCCCCCCCC(=O)OC[C@@H](O)COP(=O)(O)O	0.985 (inactive)	0.427	5760	5850
O=C(CCCC[C@@H]1SC[C@@H]2NC(=O)N[C@@H]21)NCCCC[C@H](NC(=O)CCN1C(=O)C=CC1=O)C(=O)O	0.911 (inactive)	0.469	5380	5910
O=C(CCCCc1ccccc1)C(F)(F)C(F)(F)F	0.952 (inactive)	1.77	5980	6280
Cc1ccccc1C#Cc1ccc(CCC(=O)O)cc1	1.11 (inactive)	1.21	6610	5930
C#CCCCCCCCCCNC(=O)Oc1cccc(-c2cccc(C(N)=O)c2)c1	0.97 (inactive)	1.13	5690	5860
NC(=Nc1ccc(F)cc1)NO	1.01 (inactive)	1.07	5540	5470
CCCCCCC(=O)SC[C@H](COP(=O)([O-])OCC[N+](C)(C)C)SC(=O)CCCCCC	0.918 (inactive)	0.72	5570	6070
CCCCC[C@H](O)/C=C/[C@H]1CC[C@H](O)[C@@H]1CCCCCCC(=O)O	0.966 (inactive)	1.33	6200	6420
COc1cc(C[C@H]2COC(=O)[C@@H]2Cc2ccc(O)c(OC)c2)ccc1O	0.981 (inactive)	0.938	5500	5600
CCCCC[C@H](O)/C=C/[C@@H]1[C@H]2C/C(=C\CCCC(=O)O)C[C@H]2C[C@H]1O	0.922 (inactive)	1.13	6140	6660
CCCCCCCCCCCC(=O)c1nc2ncccc2o1	0.934 (inactive)	1.01	5110	5460
